Source: PubChem (National Center for Advancing Translational Sciences (NCATS))
Pf growth 96h: P. falciparum growth inhibition at 96 hours; P. falciparum luciferase reporter growth, 96 h; Potency, µM (series often up to 28.7 µM), hits mostly inhibitors; 320,000 compounds, 6.9% hits
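P. falciparum expressing integrated firefly luciferase grown in erythrocytes (2% hematocrit, 0.05% parasitemia final) with compounds for 96 hours at 37 C, 5% CO2. Growth inhibition read as loss of luminescence after adding luciferase detection reagent.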
HCV inhibitor: HCV inhibition | Huh7.5.1 HCVcc-Cre infection, luciferase reporter, 44 h | Potency, µM (highest dose often 41.8 µM), hits mostly inhibitors | 340,000 compounds, 3.4% hits
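Reporter virus HCVcc-Cre (~0.5 moi) infects cells exposed to compound; seeding density 1,000 cells/well with 4 h settling beforehand. Luminescence, 15 sec read, taken 44 h post-infection following a 15 min RT substrate incubation.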
AmpC no deterg: AmpC beta-lactamase inhibition without detergent; 330,000 compounds, 0.52% hits; P00811; AID 485341; AmpC nitrocefin hydrolysis, absorbance 480 nm, 0.0001% Triton; Potency, µM (series often up to 57.1 µM), actives largely listed as inhibitors; further: nearly all actives have a fitted effect of over 20% in size
Target sequence (P00811 whole entry, looked up): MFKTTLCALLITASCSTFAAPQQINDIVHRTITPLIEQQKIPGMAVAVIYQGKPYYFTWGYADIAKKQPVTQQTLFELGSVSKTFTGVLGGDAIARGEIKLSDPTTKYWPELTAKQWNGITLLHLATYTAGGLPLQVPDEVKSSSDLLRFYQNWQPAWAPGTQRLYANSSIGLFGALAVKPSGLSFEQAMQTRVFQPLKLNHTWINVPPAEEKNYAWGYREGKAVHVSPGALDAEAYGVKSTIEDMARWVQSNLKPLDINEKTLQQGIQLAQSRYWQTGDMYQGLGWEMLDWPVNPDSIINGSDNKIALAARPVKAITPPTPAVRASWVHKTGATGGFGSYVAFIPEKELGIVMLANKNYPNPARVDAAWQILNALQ
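20 mM phosphate pH 7.0 + 0.01% (detergent screen) or 0.0001% Triton X-100; 5.3 nM AmpC reagent; cpd preinc 15 min RT; nitrocefin (800 uM stock) to start; A480 q20 s × 4 min; Activity was normalised to no-enzyme and no-compound control wells.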
AmpC inh detg: blocks E. coli AmpC beta-lactamase in detergent assay. AmpC hydrolysis of nitrocefin, absorbance 480 nm, 0.01% Triton. Potency, µM (series often up to 114 µM), usual class: inhibitors. 370,000 compounds, 0.041% hits; further: nearly all actives have a fitted effect of over 25% in size
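AmpC (5.3 nM in the dispensed reagent) in 20 mM phosphate pH 7.0 with 0.01% (detergent screen) or 0.0001% Triton X-100 was preincubated with compounds for 15 min at room temperature. Nitrocefin was then added from an 800 uM solution, and hydrolysis was followed at 480 nm.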
AMA1 RON2 block: disrupts binding of P. falciparum AMA1 to RON2. AlphaScreen AMA1-biotinylated RON2 peptide binding. Potency, µM (titrated, usually from 58.2 µM), actives largely listed as inhibitors. 360,000 compounds, 0.2% hits. AID 720542; further: nearly all actives have a fitted effect of over 45% in size
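AMA1 (3D7) with his tag at 25 nM final met compounds first, then biotinylated RON2 peptide at 25 nM; detection used donor plus acceptor beads, 10 µg/mL apiece, read by AlphaScreen after 30 min at room temperature.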
Pf growth 48h: inhibits P. falciparum growth in the first generation, 48 h | 310,000 compounds, 5.9% hits | P. falciparum luciferase growth in erythrocytes, 48 h | Potency, µM (doses to about 28.7 µM), actives largely listed as inhibitors
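Luminescence readout; reporter = integrated firefly luciferase in P. falciparum. RBC culture at 2% hematocrit, 0.1% parasitemia final, 37 C/5% CO2; decreased signal taken as growth inhibition.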
Large screens that a line does not name were inactive. Sampled rows, rich in hits. Any-hit rate of the full collection: about 11%. The call rests on the fitted dose curve; in most records, active means well fitted curve in the direction sought with a large enough effect; inconclusive means small, poorly fitted or top-dose-only effect, or another doubt; inactive means no such curve, though single readings can be large; an effect the other way counts as inactive or inconclusive.

O=C(Nc1ccc2c(c1)CCC2)C1CCCO1 (stereo not drawn)	none (no result: Pf growth 96h)
COc1cc(Nc2ncc3c(n2)CCN(Cc2ccc(OC(C)C)c(OC)c2)C3)cc(OC)c1	none (no result: Pf growth 96h, HCV inhibitor, AmpC no deterg, AMA1 RON2 block, Pf growth 48h)
COc1ccc(CCN2C(=O)c3[nH]nc(-c4ccccc4O)c3C2c2cccc(O)c2)cc1OC (stereo not drawn)	Pf growth 96h 13µM, HCV inhibitor inconclusive, AmpC inh detg inconclusive, Pf growth 48h 10µM
Cc1csc2ncc(C(=O)Nc3cccc(C(F)(F)F)c3)c(=O)n12	none
CCOc1ccc(CN2C(=O)c3ccccc3Sc3ccc(C(=O)N4CCN(C)CC4)cc32)cc1	none (no result: Pf growth 96h, HCV inhibitor, AmpC no deterg, AMA1 RON2 block, Pf growth 48h)
COc1ccc(CSc2nc(C)cc(=O)[nH]2)cc1	Pf growth 96h 4.7µM
Cc1cc(C(=O)Nc2c(C)nc3ccccn3c2=O)ccc1[N+](=O)[O-]	none (no result: Pf growth 96h, HCV inhibitor, AmpC no deterg, AMA1 RON2 block, Pf growth 48h)
CCCOc1ccc(NC(=O)CC2C(=O)N(c3cccc(OC)c3)C(=O)N2Cc2cccs2)cc1 (stereo not drawn)	none (no result: Pf growth 96h, HCV inhibitor, AmpC no deterg, AMA1 RON2 block, Pf growth 48h)
CCNC(=O)c1cnc2c(-c3ccccc3)c(C)nn2c1C	none (no result: Pf growth 96h, HCV inhibitor, AmpC no deterg, AMA1 RON2 block, Pf growth 48h)
Cc1cccc(/C=C/C(=O)c2ccc([N+](=O)[O-])o2)c1	HCV inhibitor 0.631µM, Pf growth 48h inconclusive
O=C(NCC1CCCCC1)c1cccc(S(=O)(=O)N2CCCC2)c1	Pf growth 96h inconclusive, Pf growth 48h 10.4µM
COc1cc(C(=O)Nc2nc3ccc(S(C)(=O)=O)cc3s2)cc(OC)c1C	Pf growth 96h 7.4µM, HCV inhibitor 3.5µM, Pf growth 48h inconclusive
CCC1=NN2C(=N)/C(=C\c3cccn3-c3ccc(Cl)cc3)C(=O)N=C2S1	Pf growth 96h inconclusive, HCV inhibitor inconclusive, AmpC no deterg 0.891µM, AmpC inh detg inconclusive
Cc1ccccc1C(=O)Nc1cccc(C(=O)OCc2cc(=O)n3c4c(sc3n2)CCCC4)c1	none (no result: Pf growth 96h, HCV inhibitor, AmpC no deterg, AMA1 RON2 block, Pf growth 48h)
O=C(c1ccccc1Cl)N1CCN(S(=O)(=O)c2cccs2)CC1	none (no result: HCV inhibitor)
Cc1ccccc1NC(=O)CSc1nc(N)c2c3c(sc2n1)CSC(C)(C)C3	Pf growth 96h inconclusive, HCV inhibitor inconclusive, AmpC no deterg 15.8µM, AmpC inh detg inconclusive
COc1cc(OC)c(NC2(c3ccccc3)C(=O)c3ccccc3C2=O)cc1Cl	none (no result: Pf growth 96h, HCV inhibitor, AmpC no deterg, AMA1 RON2 block, Pf growth 48h)
OC1OC[C@@H](O)[C@H](O)[C@@H]1O (stereo partly drawn)	none (no result: HCV inhibitor, AmpC no deterg, AmpC inh detg, AMA1 RON2 block)
O=C1CC(c2nnc(Cc3ccccc3Cl)o2)CN1c1ccccc1 (stereo not drawn)	none (no result: Pf growth 96h, HCV inhibitor, AmpC no deterg, AMA1 RON2 block, Pf growth 48h)
COc1cc(C(C(=O)NC(C)(C)C)N(Cc2ccccc2)C(=O)c2cnccn2)cc(OC)c1OC (stereo not drawn)	Pf growth 96h inconclusive
Cc1nn(C(=O)c2cccc([N+](=O)[O-])c2C)c(C)c1S(=O)(=O)N1CCOCC1	none (no result: Pf growth 96h, HCV inhibitor, AmpC no deterg, AMA1 RON2 block, Pf growth 48h)
C/C(CC(=O)Nc1ccc(N(C)C)cc1)=N\NC(=O)c1ccc(C(C)(C)C)cc1	Pf growth 96h 4.15µM
CN(C)CCOc1nc(-c2ccccc2)nc2c1oc1ccccc12	Pf growth 96h 10.4µM, HCV inhibitor inconclusive, Pf growth 48h 9.28µM
CN(CC(=O)N1CCCc2c1c(=O)oc1ccc(O)cc21)Cc1ccccc1	Pf growth 96h inconclusive, HCV inhibitor inconclusive, Pf growth 48h 9.3µM
CCCN(CCC)Cc1c(C(=O)N/N=C/c2c[nH]c3ccccc23)nnn1-c1nonc1N	Pf growth 96h 9.3µM, AmpC inh detg inconclusive
COc1cc2c(cc1OC)C(C)N(C(=O)c1cc3c(s1)-c1ccccc1OC3)CC2 (stereo not drawn)	HCV inhibitor 11.2µM
CCCn1c(-c2cccs2)nc2ccccc21	Pf growth 96h inconclusive, HCV inhibitor inconclusive
Oc1[nH]c2ccc(Br)cc2c1N=NC(=S)N1CCOCC1	Pf growth 96h 0.41µM, HCV inhibitor 11µM, Pf growth 48h 0.83µM
COc1ccc(Cl)cc1NC(=O)c1ccc(CN2C(=O)CCn3nc(C)cc32)cc1	none (no result: Pf growth 96h, HCV inhibitor, AmpC no deterg, AMA1 RON2 block, Pf growth 48h)
COc1ccccc1C(O)(C(=O)NNc1ccccc1C)c1ccccc1OC	Pf growth 96h 6.57µM, Pf growth 48h inconclusive
CC1=CC(C)(C)Nc2ccc(OC(=O)CCN3C(=O)c4ccccc4C3=O)cc21	HCV inhibitor inconclusive, Pf growth 48h 13.1µM
